SMILES strings stand for the structures. Unmarked numbers belong to inactive results.

The values below come from the supplement of paper PMC11732987, “Enantioselective OTUD7B fragment discovery through chemoproteomics screening and high-throughput optimisation” (Communications Chemistry, 2025).

What all share (test): log2 ratio of Biotin-Ahx-Ub-VS probe labelling (fragment/DMSO); higher = less target engagement (more negative = stronger competition), active = hit call of the paper (q ≤ 0.05, log2 ratio ≤ -1)
Common to all, as to settings: compound concentration: 200 uM; treatment time: 3 h

One experiment deals with T1, OTUD6B (UniProt Q8N6M0).
T1 sequence (whole entry): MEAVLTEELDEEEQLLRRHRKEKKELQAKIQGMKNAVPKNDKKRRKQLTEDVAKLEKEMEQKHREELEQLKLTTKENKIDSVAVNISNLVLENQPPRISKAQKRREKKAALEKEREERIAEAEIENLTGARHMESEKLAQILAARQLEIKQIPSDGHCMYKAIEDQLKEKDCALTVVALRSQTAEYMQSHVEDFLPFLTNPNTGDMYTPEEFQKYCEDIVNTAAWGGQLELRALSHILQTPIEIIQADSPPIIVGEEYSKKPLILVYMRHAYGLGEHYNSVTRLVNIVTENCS
In outline: (§1)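 The table lists average log2 ratios of fragment over vehicle, from an unpaired t-test on global-median-normalised Spectronaut label-free quantities. Proteins with ≥2 unique peptides were used. Samples were HEK293T lysate (495 µg) treated in triplicate with fragment at 200 µM or vehicle for 3 h, then with Biotin-Ahx-Ub-VS (0.5 µM final) for 1 h, with labelled DUBs NeutrAvidin-enriched and run by diaPASEF LC-MS/MS.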

A further experiment concerns the target T2, OTUD7B (UniProt Q6GQQ9).
T2 sequence (whole entry): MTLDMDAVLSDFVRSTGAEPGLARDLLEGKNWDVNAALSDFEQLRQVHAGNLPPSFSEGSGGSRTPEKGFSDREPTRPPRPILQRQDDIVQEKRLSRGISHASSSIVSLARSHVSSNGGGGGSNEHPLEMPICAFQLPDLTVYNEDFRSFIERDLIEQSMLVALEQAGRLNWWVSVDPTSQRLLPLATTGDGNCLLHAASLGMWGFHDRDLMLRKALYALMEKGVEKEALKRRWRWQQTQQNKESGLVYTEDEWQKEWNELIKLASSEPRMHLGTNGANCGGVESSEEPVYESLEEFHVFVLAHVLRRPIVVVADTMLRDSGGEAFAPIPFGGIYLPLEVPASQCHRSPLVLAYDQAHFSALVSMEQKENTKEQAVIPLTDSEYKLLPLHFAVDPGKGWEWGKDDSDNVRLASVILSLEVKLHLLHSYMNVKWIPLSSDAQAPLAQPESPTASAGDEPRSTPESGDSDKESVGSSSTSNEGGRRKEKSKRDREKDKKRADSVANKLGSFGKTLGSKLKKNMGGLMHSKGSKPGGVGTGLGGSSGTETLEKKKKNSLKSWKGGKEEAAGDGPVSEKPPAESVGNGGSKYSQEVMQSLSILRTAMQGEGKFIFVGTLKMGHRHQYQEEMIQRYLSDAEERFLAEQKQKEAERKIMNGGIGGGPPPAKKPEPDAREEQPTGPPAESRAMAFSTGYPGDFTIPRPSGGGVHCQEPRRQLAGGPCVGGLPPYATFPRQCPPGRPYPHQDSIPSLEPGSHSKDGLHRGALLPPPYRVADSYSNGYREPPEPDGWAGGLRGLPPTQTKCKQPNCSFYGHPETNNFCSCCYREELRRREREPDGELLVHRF
In outline:
as §1

Another experiment concerns the target PRPF8 (UniProt Q6P2Q9). Summed up:
as §1

In the next experiment the target is T3, PSMD7 (UniProt P51665).
T3 sequence (whole entry): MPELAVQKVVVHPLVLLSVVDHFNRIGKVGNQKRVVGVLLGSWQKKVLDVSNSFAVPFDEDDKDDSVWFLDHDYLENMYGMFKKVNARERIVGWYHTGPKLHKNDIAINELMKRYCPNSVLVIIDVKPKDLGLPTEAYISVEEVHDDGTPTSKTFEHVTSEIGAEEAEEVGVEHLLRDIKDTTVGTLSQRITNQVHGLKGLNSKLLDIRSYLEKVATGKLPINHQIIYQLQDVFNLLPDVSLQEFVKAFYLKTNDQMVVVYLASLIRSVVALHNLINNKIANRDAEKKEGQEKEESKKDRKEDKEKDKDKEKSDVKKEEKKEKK
In outline:
as §1

Another experiment deals with UCHL1 (UniProt P09936). In outline: as §1
UCHL1, sequence (P09936 whole entry, looked up): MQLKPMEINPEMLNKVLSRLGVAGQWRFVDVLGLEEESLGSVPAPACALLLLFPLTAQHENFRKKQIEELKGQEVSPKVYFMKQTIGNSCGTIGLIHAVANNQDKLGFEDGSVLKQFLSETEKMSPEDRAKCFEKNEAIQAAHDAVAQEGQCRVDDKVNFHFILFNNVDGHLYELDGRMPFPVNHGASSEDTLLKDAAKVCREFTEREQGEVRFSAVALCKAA
For the next experiment, the target named is T4, UCHL3 (UniProt P15374).
T4 sequence (whole entry): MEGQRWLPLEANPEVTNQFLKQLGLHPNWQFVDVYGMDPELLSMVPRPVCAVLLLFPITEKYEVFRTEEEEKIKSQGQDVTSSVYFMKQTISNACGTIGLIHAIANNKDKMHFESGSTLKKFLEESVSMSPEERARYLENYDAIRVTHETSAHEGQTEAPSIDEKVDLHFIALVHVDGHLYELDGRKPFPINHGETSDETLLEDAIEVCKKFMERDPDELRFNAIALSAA
Summed up:
as §1

The next experiment addresses T5, UCHL5 (UniProt Q9Y5K5).
T5 sequence (whole entry): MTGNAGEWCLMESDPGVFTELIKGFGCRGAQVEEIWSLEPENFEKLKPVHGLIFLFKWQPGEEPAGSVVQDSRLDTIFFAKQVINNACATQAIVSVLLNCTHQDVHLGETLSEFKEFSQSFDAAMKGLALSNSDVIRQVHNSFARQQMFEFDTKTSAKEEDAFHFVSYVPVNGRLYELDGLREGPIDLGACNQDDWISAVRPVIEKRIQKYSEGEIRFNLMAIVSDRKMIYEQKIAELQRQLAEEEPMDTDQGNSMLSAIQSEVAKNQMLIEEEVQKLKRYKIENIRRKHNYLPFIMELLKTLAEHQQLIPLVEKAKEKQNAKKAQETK
Summed up: as §1

In another experiment the target is USP10 (UniProt Q14694). Summed up: as §1
USP10, sequence (Q14694 whole entry): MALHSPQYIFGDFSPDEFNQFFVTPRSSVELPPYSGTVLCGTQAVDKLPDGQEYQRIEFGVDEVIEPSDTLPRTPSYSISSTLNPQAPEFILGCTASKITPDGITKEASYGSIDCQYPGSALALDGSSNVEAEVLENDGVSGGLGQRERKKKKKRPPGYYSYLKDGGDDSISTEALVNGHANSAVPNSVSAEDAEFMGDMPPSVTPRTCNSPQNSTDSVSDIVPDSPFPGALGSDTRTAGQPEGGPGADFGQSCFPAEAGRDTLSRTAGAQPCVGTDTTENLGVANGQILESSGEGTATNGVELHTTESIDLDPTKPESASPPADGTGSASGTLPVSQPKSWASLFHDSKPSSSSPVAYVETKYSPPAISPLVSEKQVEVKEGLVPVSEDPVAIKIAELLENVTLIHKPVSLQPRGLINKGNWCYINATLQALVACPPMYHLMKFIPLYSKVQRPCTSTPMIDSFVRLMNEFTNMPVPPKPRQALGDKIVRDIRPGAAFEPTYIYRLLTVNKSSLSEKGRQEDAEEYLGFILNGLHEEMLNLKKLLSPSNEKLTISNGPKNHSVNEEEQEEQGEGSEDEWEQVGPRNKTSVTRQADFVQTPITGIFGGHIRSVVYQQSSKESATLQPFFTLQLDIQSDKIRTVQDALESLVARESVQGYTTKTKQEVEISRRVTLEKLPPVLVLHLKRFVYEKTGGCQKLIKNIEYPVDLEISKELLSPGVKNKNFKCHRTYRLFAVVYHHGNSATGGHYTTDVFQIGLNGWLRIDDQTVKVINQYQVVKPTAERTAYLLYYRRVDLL
The target of the next experiment is T6, USP15 (UniProt Q9Y4E8).
T6 sequence (whole entry): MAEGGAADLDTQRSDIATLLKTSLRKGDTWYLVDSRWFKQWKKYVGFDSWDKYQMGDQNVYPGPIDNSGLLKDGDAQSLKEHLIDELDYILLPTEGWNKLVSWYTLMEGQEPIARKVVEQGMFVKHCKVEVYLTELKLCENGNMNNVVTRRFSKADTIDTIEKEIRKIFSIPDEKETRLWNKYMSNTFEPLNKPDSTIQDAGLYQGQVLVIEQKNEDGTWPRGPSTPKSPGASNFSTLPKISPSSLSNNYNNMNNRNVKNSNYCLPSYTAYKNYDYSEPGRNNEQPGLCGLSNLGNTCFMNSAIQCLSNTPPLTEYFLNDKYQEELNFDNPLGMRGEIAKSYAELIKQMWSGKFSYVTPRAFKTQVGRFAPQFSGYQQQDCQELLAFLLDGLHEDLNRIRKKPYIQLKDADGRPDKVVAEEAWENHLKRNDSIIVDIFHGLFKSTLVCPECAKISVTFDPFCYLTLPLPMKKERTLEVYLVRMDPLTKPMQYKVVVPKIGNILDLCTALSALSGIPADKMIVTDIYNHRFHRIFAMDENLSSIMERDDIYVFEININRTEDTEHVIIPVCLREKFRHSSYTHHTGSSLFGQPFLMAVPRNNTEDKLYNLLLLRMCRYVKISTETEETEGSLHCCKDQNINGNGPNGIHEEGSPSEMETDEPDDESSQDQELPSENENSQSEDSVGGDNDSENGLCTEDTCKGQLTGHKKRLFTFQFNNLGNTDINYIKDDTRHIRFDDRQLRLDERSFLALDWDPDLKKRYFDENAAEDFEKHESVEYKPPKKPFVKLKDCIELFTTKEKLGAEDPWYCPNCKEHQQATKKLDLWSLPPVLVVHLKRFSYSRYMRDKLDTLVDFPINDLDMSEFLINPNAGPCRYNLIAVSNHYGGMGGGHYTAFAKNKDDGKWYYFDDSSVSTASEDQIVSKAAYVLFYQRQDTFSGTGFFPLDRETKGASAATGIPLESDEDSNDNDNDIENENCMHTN
In outline: as §1

In the next experiment the target is USP16 (UniProt Q9Y5T5). In outline:
as §1

USP16, sequence (Q9Y5T5 whole entry, looked up): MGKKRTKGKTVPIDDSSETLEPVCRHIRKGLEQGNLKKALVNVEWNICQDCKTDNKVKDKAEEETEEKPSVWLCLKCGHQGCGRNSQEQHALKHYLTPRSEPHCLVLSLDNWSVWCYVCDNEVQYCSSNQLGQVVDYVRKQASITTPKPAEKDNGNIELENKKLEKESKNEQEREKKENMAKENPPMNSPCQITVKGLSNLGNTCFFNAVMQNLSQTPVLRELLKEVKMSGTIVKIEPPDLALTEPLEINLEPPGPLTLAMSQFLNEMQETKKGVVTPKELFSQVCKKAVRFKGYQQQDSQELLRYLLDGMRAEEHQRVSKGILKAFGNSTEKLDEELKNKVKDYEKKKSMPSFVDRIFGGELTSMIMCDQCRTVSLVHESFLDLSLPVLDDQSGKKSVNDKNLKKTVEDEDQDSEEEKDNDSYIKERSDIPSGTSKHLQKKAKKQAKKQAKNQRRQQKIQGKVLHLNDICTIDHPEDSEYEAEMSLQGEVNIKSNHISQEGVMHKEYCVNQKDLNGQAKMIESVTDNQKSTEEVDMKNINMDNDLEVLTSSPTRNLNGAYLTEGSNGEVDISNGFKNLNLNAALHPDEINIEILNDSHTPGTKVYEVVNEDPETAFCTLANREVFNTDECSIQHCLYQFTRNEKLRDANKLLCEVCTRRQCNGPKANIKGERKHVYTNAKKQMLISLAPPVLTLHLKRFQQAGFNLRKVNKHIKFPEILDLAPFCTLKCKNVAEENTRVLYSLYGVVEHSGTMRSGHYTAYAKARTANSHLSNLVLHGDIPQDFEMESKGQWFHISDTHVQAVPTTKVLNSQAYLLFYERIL

As to `O=C(CCl)N1CC2(CCOCC2)C1`, the “log2 ratio of Biotin-Ahx-Ub-VS probe labelling” value in the experiment with OTUD6B was -0.202; with OTUD7B it was -0.345; with PRPF8, -0.426; with PSMD7, -0.00344; in the experiment with UCHL1, -1.21 (active); with UCHL3, 0.139. For the same molecule, the “log2 ratio of Biotin-Ahx-Ub-VS probe labelling” value with UCHL5 is -0.253; with USP10 it was -0.483; with USP15, -0.212; with USP16 it was -0.888.
